A short description of assay [1]: NCI Yeast Anticancer Drug Screen. Data for the rad50 strain (AID 155).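 Also: 0% = growth of vehicle-only cultures of the same strain.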 The settings on record: S. cerevisiae rad50 strain growth inhibition; at 50.0 µM; stronger effect = higher value. An outline of the steps:
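Growth of the mutant yeast was measured after compound exposure and referenced to vehicle-treated cultures.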

The nature of assay [2]: NCI Yeast Anticancer Drug Screen. Data for the mec2-1 strain (AID 157). The note with it: S. cerevisiae mec2-1 strain, at 50.0 µM, stronger effect = higher value. An outline of the steps:
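Strain: mec2-1 (DNA repair/cell cycle alteration). Compound exposure, then growth measured; inhibition expressed relative to vehicle.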

Assay [3] can be described thus: NCI Yeast Anticancer Drug Screen. Data for the sgs1 mgt1 strain (AID 161).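 Also: 0% = growth of cultures given vehicle only.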 The settings on record: S. cerevisiae sgs1 mgt1 strain, at 50.0 µM, stronger effect = higher value. An outline of the steps:
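Mutant yeast exposed to compound; growth scored against vehicle-only wells.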

Assay [4] in a line: NCI Yeast Anticancer Drug Screen. Data for the cln2 rad14 strain (AID 165).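 Also: 0% = growth equal to vehicle treated cultures.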 The settings on record: S. cerevisiae cln2 rad14 strain, at 50.0 µM, stronger effect = higher value. An outline of the steps:
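Compounds are applied to the cln2 rad14 yeast strain, and growth is then compared with that of vehicle-treated cultures to give inhibition.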

Assay [5] in a line: NCI Yeast Anticancer Drug Screen. Data for the bub3 strain (AID 167). The note with it: S. cerevisiae bub3 mutant strain, at 50.0 µM, stronger effect = higher value. An outline of the steps: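 Whole-cell yeast assay. The mutant strain was incubated with compounds, and growth inhibition was determined by comparison with vehicle-treated cells.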
Assay [6] is described as follows: NCI Yeast Anticancer Drug Screen. Data for the mlh1 rad18 strain (AID 175). The note with it: S. cerevisiae mlh1 rad18 strain growth inhibition; at 50.0 µM; stronger effect = higher value. An outline of the steps: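 Read-out is yeast growth inhibition, calculated against vehicle-only controls. The compound was applied to a strain engineered with DNA damage repair alterations.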

This is part of a sample that, as a whole, favours compounds with a hit. Of some 79,000 tested, about 15% had one in any assay. A number with no mark means an inactive call. The source made the active and inactive calls. Rule as the data show it: active = growth inhibition above about 70%; inactive = the rest.

Take `CC1=C2C(=O)C(C)(C)C=C2C(=O)[C@](C)(O)C12CC2`: the growth inhibition in assay [1] was 66.4%; in assay [2] it was 47.1%; in assay [3], 68%; in assay [4] it was 55.2%; in assay [5] it was -5.95%; in assay [6], 5.4%.
In the case of `[CH3][Sn]([CH3])([O]S(=O)c1ccc(Cl)cc1)[O]S(=O)c1ccc(Cl)cc1` (stereo unspecified), the growth inhibition was 15.7% in assay [1]; -9.3% in assay [2]; -19.8% in assay [3]; 14.7% in assay [4]; -4.7% in assay [5]; -11.1% in assay [6].
In the case of `O=C(O)C(O)(Cl)c1cccs1` (stereo unspecified), the growth inhibition in assay [1] was -0.5%; in assay [2], -3.35%; in assay [3], -4.8%; in assay [4], -16.6%; in assay [5] it was -7.15%; in assay [6], 14.8%.
Regarding `C(=NCCN=CC1CCCC[N-]1)C1CCCC[N-]1.[Cu+2].[O-][Cl+3]([O-])([O-])O` (stereo unspecified), the growth inhibition in assay [1] was 79.8% (active); in assay [2], 71% (active); in assay [3] it was 44.5%; in assay [4] it was 90% (active); in assay [5], 69.5%; in assay [6], 82.7% (active).
In the case of `CC1(C)N=C(N)N=C(N)N1c1ccc(CCc2cc(Cl)ccc2S(=O)(=O)F)c(Cl)c1`, the growth inhibition was 99.5% (active) in assay [1]; 99.7% (active) in assay [2]; 99.7% (active) in assay [3]; 99.2% (active) in assay [4]; 99.3% (active) in assay [5]; 99.5% (active) in assay [6].
As to `O=C/C=C/c1ccco1`, the growth inhibition was 17.4% in assay [1]; -14.3% in assay [2]; -15.2% in assay [3]; 14.2% in assay [4]; -8.45% in assay [5]; 31.8% in assay [6].
Take `CCC(=O)[O][Sn]([CH3])([CH3])[O][Sn]([CH3])([CH3])[O]C(=O)CC`: the growth inhibition in assay [1] is -2.55%; in assay [2] it was 18.1%; in assay [3], -28.8%; in assay [4], 11.8%; in assay [5] it was -16.9%; in assay [6], 3.25%.
As for `COc1cc(C(O)CN)cc(OC)c1OC` (stereo unspecified), the growth inhibition was -12.9% in assay [1]; 2.2% in assay [2]; -6.55% in assay [3]; -7.35% in assay [4]; -3.35% in assay [5]; -6.8% in assay [6].
In the case of `Cc1ccc(S(N)(=O)=O)cc1`, the growth inhibition in assay [1] was 22%; in assay [2], -5.05%; in assay [3], 5.8%; in assay [4], -8.25%; in assay [5], 12.8%; in assay [6], 18.8%.
Consider `CCC(=O)N/N=C(\N)N[N+](=O)[O-]`, for which the growth inhibition was -16.1% in assay [1]; -6.55% in assay [2]; -20.5% in assay [3]; -83.6% in assay [4]; -3.1% in assay [5]; -9.65% in assay [6].
For `C[N+]12CCC34C5=CC(=O)C(=O)C=C5[N+]5(C)C(=O)CC6OCC=C(C1)C(CC32)C6C45` (stereo unspecified), the growth inhibition was -2% in assay [1]; -22.1% in assay [2]; 4.65% in assay [3]; 10.9% in assay [4]; 11.7% in assay [5]; 0.7% in assay [6].
With `CCCC[C@@H]1CCN2C[C@@H](O)[C@@H](O)[C@@H]2[C@H]1O`, the growth inhibition in assay [1] is -2.4%; in assay [2], 5.65%; in assay [3] it was -9.45%; in assay [4], 11.7%; in assay [5] it was 12.2%; in assay [6], -12.9%.
Consider `CCCCCCCC/C=C\CCCCCCCC(=O)OCC(COC(=O)CCCCCCC/C=C\CCCCCCCC)OC(=O)N(CCCl)CCCl`, for which the growth inhibition was -29.2% in assay [1]; -9.25% in assay [2]; -18.4% in assay [3]; 33.6% in assay [4]; -24.2% in assay [5]; 5.45% in assay [6].
As to `O=C1NC(=S)NC(=O)C1=Cc1ccccc1O`, the growth inhibition in assay [1] is -2.15%; in assay [2], -16.9%; in assay [3] it was -12.3%; in assay [4] it was -32.4%; in assay [5], -1.45%; in assay [6], -31.2%.
Take `O=C(O)c1ccc(CI)cc1`: the growth inhibition in assay [1] is -9.6%; in assay [2], -11.9%; in assay [3], 6%; in assay [4], 9%; in assay [5], 15.2%; in assay [6] it was -16.9%.
Turning to `CC[N+](C)(C)c1ccc(C)c(OC(=O)NC)c1`, the growth inhibition is -4.35% in assay [1]; -11.2% in assay [2]; -0.2% in assay [3]; -24.8% in assay [4]; 15.3% in assay [5]; -0.45% in assay [6].
In the case of `COC(C)C(O)(C(=O)OCC1=CCN2CCC(O)C12)C(C)(C)O` (stereo unspecified), the growth inhibition is 1.25% in assay [1]; -5.35% in assay [2]; 21.4% in assay [3]; 5.4% in assay [4]; 10.1% in assay [5]; -52.4% in assay [6].
As to `CCCCC(CC)COP(=S)(S)OCC(CC)CCCC.[Sn]` (stereo unspecified), the growth inhibition in assay [1] is -7.7%; in assay [2] it was -10.4%; in assay [3], -6.5%; in assay [4], -46.9%; in assay [5], 13.8%; in assay [6], -7.7%.
For `OCCCN=Cc1ccccc1O.OCCCN=Cc1ccccc1O.[Cu]`, the growth inhibition in assay [1] was 38%; in assay [2], -9.5%; in assay [3] it was 22.2%; in assay [4] it was -32.1%; in assay [5], 0.35%; in assay [6], 15.6%.
In the case of `O=P1(N(CCCl)CCCl)Oc2ccc(Cl)cc2Sc2c(ccc(Cl)c2Cl)O1` (stereo unspecified), the growth inhibition is 43.5% in assay [1]; 7.9% in assay [2]; 40.5% in assay [3]; 40.5% in assay [4]; 35.4% in assay [5]; 46.7% in assay [6].
For `NC(N)=NN(N=O)C1CCCCC1`, the growth inhibition in assay [1] is 4.35%; in assay [2], 5.05%; in assay [3] it was -7.85%; in assay [4] it was -34.8%; in assay [5] it was -10.5%; in assay [6] it was 5.8%.

Values taken from PubChem BioAssay (NCI).
